PubChem BioAssay AID1626 (SRMLSC, 2009)
Several values for one entry are separate records, joined by “and”; a condition that tells them apart may be missing. Identical values can stand only once. Hit rate of the full screen: of about 220,000 compounds, about 2,000 (0.91%) were called active. Roughly 2% stayed inconclusive and do not appear here. Rule as the data show it: inconclusive = inhibition above about 80% without an active follow-up result; inactive = below that; test concentration not stated here. A selection follows. Potency and affinity values are given separately.

Assay: M. tuberculosis H37Rv growth inhibitors, H37Rv strain (AID 1626);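 also: bacteria incubated seven days before Alamar blue readout; 0% = bacteria only wells and 100% = bacteria with antibiotic wells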
Settings: hits give high values, concentration not given here

Compound | inhibition
COc1cc(NC(=S)N2CCC(C(O)(c3ccccc3)c3ccccc3)CC2)cc(OC)c1 | 4.64% (inactive)
COc1ccccc1C(=O)NNC(=O)c1nn(Cc2ccccc2)c(=O)c2ccccc12 | 2.78% (inactive)
O=c1cc(CSCc2ccc(Cl)cc2)[nH]c(=O)[nH]1 | 7.09% (inactive)
Cc1[nH][nH]c(=O)c1N=Nc1ccc(Cl)cc1 | -0.49% (inactive)
COc1cc2c(cc1NC(=O)CSc1ccccc1)oc1ccccc12 | 83% (inactive)
COc1cc2c(cc1NC(=O)CSc1nc3ccc(C)cc3[nH]1)oc1ccccc12 | 51.1% (inactive)
COc1ccc(-c2cc(C(F)(F)F)n3nc(C(=O)Nc4c(C)n(C)n(-c5ccccc5)c4=O)cc3n2)cc1 | 8.28% (inactive)
CCNc1nc(Cl)nc(NNC(=O)C(C)Oc2ccccc2)n1 (configuration not stated) | 0.39% (inactive)
CCN(c1ccc(NC(=O)CN2C(=O)NC3(CCOc4ccccc43)C2=O)cc1)C(C)C (configuration not stated) | -1.8% (inactive)
N#CCSc1nnc(N)s1 | 8.52% (inactive)
Nc1c2c(nc3ccccc13)CCC2 | 3.36% (inactive)
Nc1c2c(nc3ccn(-c4ccccc4)c(=O)c13)CCCCC2 | 11.1% (inactive)
Cc1ccc(CNC(=O)C2CC(c3ccccc3F)=NO2)cc1 (configuration not stated) | 0.74% (inactive)
COC(=O)CN(C#N)c1nc(N(C)C)nc(N(C)C)n1 | -2.49% (inactive)
CCOC(=O)CN(C#N)c1nc(C)cc(C)n1 | -5.87% (inactive)
CCCCCCN1CCN(c2ccccc2Cl)CC1 | 4.25% (inactive)
O=C(Nc1ccc(F)cc1F)Nc1ccccc1C(=O)NCCN1CCNC1=O | -7.32% (inactive)
CC(C)CCOCc1nc2sc3c(c2c(=O)[nH]1)CCC(C)C3 (configuration not stated) | 5.08% (inactive)
CCOC(=O)c1nc2sc3c(c2c(=O)[nH]1)CCCC3 | 6.3% (inactive) and 4.22% (inactive)
CCOC(=O)N1CCC(NC(=O)CS(=O)Cc2nc(-c3ccc(OC)c(OC)c3)oc2C)CC1 (configuration not stated) | 1.72% (inactive)
Cc1cc(N/N=C/c2ccccc2)nc(NCc2ccccc2)n1 | 7.85% (inactive)
Cc1cc(OC2CCCCC2)nc(NCc2ccccc2)n1 | 6.25% (inactive)
Cc1cc(N2CCCCC2)nc(NCc2ccccc2)n1 | 11.8% (inactive)
COc1ccc(Nc2cc(C)nc(NCc3ccccc3)n2)cc1 | 20.5% (inactive)
Cc1ccc(/C=N/Nc2cc(C)nc(NCc3ccccc3)n2)cc1 | -1.4% (inactive)

Compound | inhibition
CCCCNc1cc(C)nc(NCc2ccccc2)n1 | 8.03% (inactive)
COc1ccc(NC(=O)CCCCn2c(=O)[nH]c3ccccc3c2=O)cc1 | -8.84% (inactive)
CCc1cc(C(=O)N2CCc3c([nH]c4ccccc34)C2c2ccc(OC)cc2F)no1 (configuration not stated) | 1.56% (inactive)
CC(=O)OC1c2ccccc2C(=O)N1Cc1ccccc1 (configuration not stated) | -4.69% (inactive)
Cc1nc(SCC(=O)Nc2ccc(F)cc2)c2oc3ccccc3c2n1 | -5.02% (inactive)
Fc1cccc(CSc2ncnc3c2oc2ccccc23)c1 | 5.28% (inactive)
Fc1ccc(CSc2ncnc3c2oc2ccccc23)cc1 | 15.6% (inactive)
Cc1nc(SCCO)c2oc3ccccc3c2n1 | 10.1% (inactive)
CCc1nc2c(c(=O)c3ccccc3n2C)c(=O)n1CCc1ccc(OC)cc1 | 19.9% (inactive)
O=C(NCc1nc(-c2ccc(C(F)(F)F)cc2)no1)Nc1ccc(F)cc1F | 8.4% (inactive)
O=C(NCc1nc(-c2ccc(C(F)(F)F)cc2)no1)Nc1ccc(OC(F)(F)F)cc1 | -5.05% (inactive)
COc1ccc(N(C(=O)CNC(=O)c2cccs2)C(C(=O)NCC2CCCO2)c2ccccc2)cc1OC (configuration not stated) | -7.89% (inactive)
O=C(c1ccc(F)cc1)N1CCN(c2ccc([N+](=O)[O-])cc2-n2cccc2)CC1 | 20.4% (inactive)
Cc1ccc(C(=O)N2CCN(c3ccc([N+](=O)[O-])cc3-n3cccc3)CC2)cc1 | 33.7% (inactive)
COCC(C)NC(=S)NC(=O)c1cc(S(=O)(=O)N2CCOCC2)ccc1C (configuration not stated) | 4.56% (inactive)
COc1cccc(NC(C(=O)Nc2cccc(C(C)=O)c2)c2ccccc2)c1 (configuration not stated) | 6.16% (inactive)
Cc1cc(C)c2nc(Nc3nc(-c4ccccc4)cc(=O)[nH]3)nc(C)c2c1 | 2.35% (inactive)
CCOC(=O)c1cn(C2CC2)c2c(F)c(F)c(F)cc2c1=O | -2.19% (inactive)
Cc1cccc(-c2cc(=O)c(C(=O)O)cn2-c2ccc(F)cc2F)c1 | -8.14% (inactive)
CC1CCc2cc(F)cc3c(=O)c(C(=O)O)cn1c23 (configuration not stated) | 14.4% (inactive)
O=C(O)c1cn(C2CCCCC2)c2ccccc2c1=O | -2.4% (inactive)
Cc1c(-n2cc(C(=O)O)c(=O)c3cc(F)c(N4CCCC(O)C4)c(F)c32)c(=O)n(-c2ccccc2)n1C (configuration not stated) | -0.64% (inactive)
CCn1cc(C(=O)O)c(=O)c2cc(F)c(N3CCN(C(=S)NC(=O)c4ccc(F)cc4)CC3)cc21 | 15.9% (inactive)
CC1CCCCC1NC(=O)COC(=O)CNC(=O)c1cccc(F)c1 (configuration not stated) | -0.59% (inactive)
CP(=O)(O)CN1CCCCC1 | -1.04% (inactive)

Compound | inhibition
NS(=O)(=O)c1ccc(CCNC(=O)CSc2nc3ccccc3c(=O)n2CCN2CCOCC2)cc1 | -2.17% (inactive)
O=C(O)c1ccccc1C(=O)NCCc1c(C(=O)O)[nH]c2ccc(F)cc12 | -5.11% (inactive)
Cc1ccc(NC(=S)NCCc2ccc(F)cc2)c(C)c1 | 6.97% (inactive)
O=C(N/N=C/c1ccccc1F)NC1CCCCC1 | 6.4% (inactive)
CNC(=S)NNC(=O)c1noc(C)c1C(=O)N1CCN(C(c2ccccc2)c2ccccc2)CC1 | 4.63% (inactive)
O=C(NNC(=O)c1ccc(F)cc1F)c1ccc2c(c1)OCO2 | -6.81% (inactive)
O=C(Nc1nnc(-c2ccc(Cl)cc2)o1)Nc1ccccc1Cl | -6.02% (inactive)
COc1ccccc1C(=O)Nc1nnc(-c2ccc(F)cc2)o1 | 9.06% (inactive)
COc1ccccc1C(=O)NNC(=O)c1ccc(Cl)cc1 | 0.09% (inactive)
O=C(Nc1nnc(-c2ccncc2)o1)c1ccccc1F | 1.42% (inactive)
COc1cccc(-c2nnc(NC(C)=O)o2)c1 | 7.53% (inactive)
COc1cccc(-c2nnc(NC(=O)C(C)C)o2)c1 | 59.4% (inactive)
Cc1ccc(-c2csc3nc(-c4ccncc4)[nH]c(=O)c23)cc1 | 3.27% (inactive)
Cc1cccc(N2CCN(C(=O)Cn3cccc3)CC2)c1C | 3.88% (inactive)
Cc1ccc(/C=N/N2CCN(Cc3ccccc3)CC2)s1 | -23% (inactive)
COc1ccc(C2=NOC(C)(c3nnc(-c4ccc(F)cc4)o3)C2)cc1 (configuration not stated) | -6.66% (inactive)
CNc1ncc(Cc2ccccc2)s1 | 14.7% (inactive)
Cc1cccc(CC2CC(=O)N(c3ncccn3)C2=O)c1 (configuration not stated) | -7.53% (inactive)
N#CCC(=O)Nc1ncc(Cc2ccccc2Cl)s1 | 5.63% (inactive)
Cc1ccc(Cc2cnc(N3C(=N)SC(c4ccccc4)C3=O)s2)cc1 (configuration not stated) | 1.22% (inactive)
Cc1ccc(CC2C(=O)N(c3ncccn3)C(=O)C2C)cc1 (configuration not stated) | -0.53% (inactive)
O=C(CSc1nnnn1-c1ccccc1)Nc1ncc(Cc2ccccc2Cl)s1 | 0.66% (inactive)
Cc1ccc(CC2CC(=O)N(c3ncccn3)C2=O)cc1 (configuration not stated) | -1.69% (inactive)
Cc1cccc(Cc2cnc(NC(=O)c3ccc(C)o3)s2)c1 | 21.9% (inactive)
CCCn1c(=S)[nH]c2cc(C(=O)N3CCc4ccccc4C3)ccc2c1=O | -2.54% (inactive)

Compound | inhibition
CC(C)(C)OC(=O)N1CC(O)CC1C(=O)OCC(=O)c1ccccc1 (configuration not stated) | -11.3% (inactive)
CC(O)CNC(=O)Cc1cc(=O)[nH]c(=O)[nH]1 (configuration not stated) | -2.41% (inactive)
Cc1ccc2cc(CCNC(=O)C(C)(C)C)c(=O)[nH]c2c1 | 4.44% (inactive)
Cc1nn(C)cc1CN1CCC(CO)(CCOc2ccccc2)CC1 | -0.32% (inactive)
Cc1ccc(CNC(=O)C2CNc3cc(C)ccc3O2)cc1 (configuration not stated) | 11.1% (inactive)
CC(C)CN(CCCNC(=O)CN1C(=O)COc2ccc(S(=O)(=O)N3CCCC3)cc21)CC(C)C | -2.35% (inactive)
CNC(=O)/C(C#N)=C\c1ccc(CNS(=O)(=O)c2ccccc2)o1 | -2.69% (inactive)
CSc1nc(C)c2c(n1)N(c1ccc(F)cc1)CC2 | 5.51% (inactive)
COc1ccc(N2CCc3c(C)nc(SC)nc32)cc1 | 11% (inactive)
CC(C)(C)OC(=O)NCCc1nnc(SCc2cccc(Cl)c2)o1 | 13.5% (inactive)
Cc1nc2nc[nH]n2c(=O)c1C/C=C/c1ccccc1 | -3.13% (inactive)
Cc1nc2nc(N)nn2c(C)c1C/C=C/c1ccccc1 | -9.36% (inactive)
Cc1ccnc(NC(=O)CCC(=O)N(CC(=O)NCc2ccccc2)Cc2cccs2)c1 | 6.51% (inactive)
Cc1cc2nccc(-c3ccncc3)n2n1 | 2.36% (inactive)
N#CCC1c2ccccc2CCN1C(=O)Nc1ccc(Cl)cc1 (configuration not stated) | -4.15% (inactive)
N#CCC1c2ccccc2CCN1C(=O)Nc1cccc(C(F)(F)F)c1 (configuration not stated) | -1.17% (inactive)
C=CCN=C1SCC(=O)N1S(=O)(=O)c1ccccc1 | 6.81% (inactive)
Cc1ccn2c(CNC(C)CCn3cccn3)c(C(=O)N3CCCCCC3)nc2c1 (configuration not stated) | -0.19% (inactive)
Cc1nc(N2CCC(C)CC2)c2oc3ccccc3c2n1 | 10% (inactive)
Cc1nc(N2CCN(Cc3nc4ccccc4[nH]3)CC2)c2oc3ccccc3c2n1 | -2.88% (inactive)
COc1ccccc1N1CCN(c2ncnc3c2oc2ccccc23)CC1 | -5.65% (inactive)
Cc1nc(N2CCOCC2)c2oc3ccccc3c2n1 | -2.79% (inactive)
